About 8,600 (12%) of roughly 69,000 compounds showed an effect of 50% or more. The entries come from a sample that favours strong results as a whole.
test system: Plasmodium berghei; experiment: Screen against P. berghei liver stage (PbLuc), transformed with Luciferase, at 10uM; format: functional, HepG2; settings: tested at 10 uM

SMILES	INHIBITION [%]
O=C(NCCCc1ccccn1)c1cn(CCN2CCNCC2)nn1	-37.8
CN(C)c1ncccc1CNC(=O)N1CCCC1CN1CCCC1 (stereo not drawn)	57.8
Nc1cc(-c2cc[nH]n2)nc(N2CCCC2)n1	20.5
CCc1ncc(CN(C)C2CCN(C(C)C)CC2)cn1	-27.1
CNc1cc(-c2cc(OC)c(OC)c(OC)c2)ncn1	27.8
COc1cccc(-c2cc(C(=O)Nc3nc[nH]n3)[nH]n2)c1	-43.7
Cc1c[nH]nc1C1CCCCN1C(=O)CNS(C)(=O)=O (stereo not drawn)	48.6
COCC(=O)N1CCC2(CC1)CN(S(C)(=O)=O)Cc1ccccc1O2	14.94
Cc1nc(-c2noc3ccc(C(=O)NCCN(C)C)cc23)co1	8.31
CCc1nnc(Nc2cccc(C3CCN(CCO)CC3)n2)s1	55.7
Cc1nc(-c2ccccc2C(=O)O)cc(C2CCN(C(C)C)C2)n1 (stereo not drawn)	24.8
Cc1cc(C(=O)N2CCc3nnc(N(C)C)cc3C2)c(C)n1C1CC1	19.4
CCc1ccccc1OCCN(C)C(=O)CCN1CCCCO1	69.3
Cc1cccc(CN2C[C@@H](C)[C@@]3(CCN(CC(=O)N(C)C)C3=O)C2)c1	2.58
CCN1CCN(C2CCN(Cc3ncc(C(C)(C)C)o3)CC2)C1=O	42
CC1(C)CN=C(N2CCN(CCCN3CCOCC3)CC2)S1	89.6
CCC[C@H]1CN(S(C)(=O)=O)C[C@@H]1NC(=O)CCOCC	27.6

SMILES	INHIBITION [%]
Cc1ccc(N2CCCc3sc(C(=O)NCC4CCCO4)nc32)nn1 (stereo not drawn)	15.4
O=c1c2c[nH]c(N3CCCCC3)nc-2cn1-c1ccc2c(c1)OCO2	-22.9
CN1CC(=O)N(c2ccsc2)CC12CCN(S(=O)(=O)C1CC1)C2 (stereo not drawn)	-6.23
CC(C)S(=O)(=O)NCc1cccnc1Oc1ccc(F)cc1F	56.3
NC(=O)C1CCN(C(=O)NC2CCN(CC3CCCC3)C2)CC1 (stereo not drawn)	7.83
COc1cccc(CN2CCC3(CCN(C(=O)C4CC=CC4)CC3)C2)c1	21.3
CN1CC(Oc2ccccc2)=NC(SCC(=O)c2ccccc2)=N1	1.98
CC(=O)N1CCCN(CC(C)(O)c2cccc(C(F)(F)F)c2)CC1 (stereo not drawn)	64.5
CNc1nccc(C2CCCCN2Cc2cnn3cccnc23)n1 (stereo not drawn)	-7.66
CN(C)C(=O)COC1COC2(CCN(c3cccc(F)c3)CC2)C1 (stereo not drawn)	42.7
CCCN1CCC2(C1)c1ccccc1S(=O)(=O)N2Cc1ccccc1 (stereo not drawn)	68.4
Cc1cnn(Cc2ccc(NC(=O)N3CCCCC3CO)cc2)c1 (stereo not drawn)	-0.378
O=C(O)C1(O)CCN(c2ccnc3c(C(F)(F)F)cccc23)CC1	-48.4
c1csc(C2(NCc3csc(C4CC4)n3)CCCC2)n1	-9.44
CN(CCC#N)C(=O)Cn1nnnc1C(C)(C)C	61.9
Cc1nn(C)c(N(C)C)c1CNC1CCc2c(Cl)cccc21 (stereo not drawn)	19.915

— ChEMBL document CHEMBL4513216, “Probing the Open Global Health Chemical Diversity Library for Multistage-Active Starting Points for Next-Generation Antimalarials” (ACS Infect Dis, 2020)
